Consider 31 compounds from PubChem BioAssay AID2551 (National Center for Advancing Translational Sciences (NCATS), 2010).

Hit rate of the full screen: of about 310,000 compounds, about 17,000 (5.5%) were called active. Where a call stands in place of a potency, no number is given. Another 11% or so got no clear call; they are omitted. This is one part of a sample in which actives are shown more often than they occur. Calls come from the whole dose curve; as a rule, active = well fitted inhibition curve with a large enough effect; inconclusive = small, poorly fitted or top-dose-only effect, or effect the other way; inactive = no such curve, though single readings can be large or run the other way.
Potency is the fitted concentration of half-maximal effect.

For this experiment, the target named is Nuclear receptor ROR-gamma (Mus musculus) (UniProt P51450). In words: qHTS for inhibitors of ROR gamma transcriptional activity. Note: nearly all actives have a fitted effect of over 60% in size. Particulars: Drosophila S2 Gal4-RORgamma UAS-luciferase reporter, 20 h; series mostly up to 53.6 µM. In short, it runs like this: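 ROR gamma transcriptional activity was tracked as Gal4-UAS luciferase output in stably transfected Drosophila Schneider cells, with compound added 1 hr before 700 uM copper sulfate induction and a 20 hr ambient-temperature incubation.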
Nuclear receptor ROR-gamma (Mus musculus), sequence (P51450 whole entry, looked up, the tested form may be a part): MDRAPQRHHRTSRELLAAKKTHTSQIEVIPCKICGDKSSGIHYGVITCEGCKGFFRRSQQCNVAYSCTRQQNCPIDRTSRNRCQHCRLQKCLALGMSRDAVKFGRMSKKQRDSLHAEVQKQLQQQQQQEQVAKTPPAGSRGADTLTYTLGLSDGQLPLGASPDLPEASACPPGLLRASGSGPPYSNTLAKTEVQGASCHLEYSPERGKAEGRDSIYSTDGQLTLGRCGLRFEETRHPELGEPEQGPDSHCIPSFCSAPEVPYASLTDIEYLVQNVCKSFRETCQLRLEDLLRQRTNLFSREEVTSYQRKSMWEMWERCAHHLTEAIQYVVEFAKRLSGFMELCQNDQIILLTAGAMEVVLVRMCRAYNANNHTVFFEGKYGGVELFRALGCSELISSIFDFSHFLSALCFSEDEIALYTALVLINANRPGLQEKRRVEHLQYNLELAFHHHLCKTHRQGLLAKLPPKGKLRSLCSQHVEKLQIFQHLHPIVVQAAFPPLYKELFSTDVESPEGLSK
Background: qHTS replaces the single test concentration by a dilution series.
On to `CN(C)CCOC1c2ccccc2-c2ccccc21`, for which the Potency entry is “inactive”.

For the compound `CCCCC[C@H]1CN(C2CCCCC2)C(=O)[C@@H]1CC(=O)NCc1ccc(OC)cc1`, the Potency result is “inactive”.

With `COc1ccc(Sc2nc(-c3ccccc3)ncc2OC)cc1`, the Potency entry is “inactive”.

In the case of `CCOC(=O)COn1c(=O)c(-c2ccc(OCC)cc2)[n+]([O-])c2ccccc21`, the Potency entry is “inactive”.

As for `COc1ccc(CN(C)C(=O)Cc2ccsc2)c(OC)c1OC`, the Potency entry is “inactive”.

`O=c1[nH]cnc(O)c1C(c1ccc(F)cc1)c1c(O)nc[nH]c1=O`: the Potency result was “inactive”.

For `CCc1nnc(NC(=O)c2nc3nccc(C)n3n2)s1`, the Potency entry was “inactive”.

Turning to `O=C(N/C(=C/c1ccc(Cl)cc1)C(=O)N1CCCCC1)c1ccco1`, the Potency result was “inactive”.

Consider `CSc1nc(C)cc(SC(C(C)=O)C(=O)Nc2ccccc2)n1` (stereo unspecified), for which the Potency was 8.91 µM (active).

For `Cc1cc(Br)ccc1NC(=S)NC1CCCC1`, the Potency was 3.16 µM (active).

With `COc1ccc(NC(=O)COC(=O)Cn2c(C)nc3ccccc32)cc1OC`, the Potency entry was “inactive”.

For `O=C(Cc1ccc(Br)cc1)NCCN1CCOCC1`, the Potency result was “inactive”.

Take `Cc1cc(NC(=O)[C@H](C)NC(=O)c2ccco2)ccc1Br`: the Potency entry was “inactive”.

For `O=C(O)c1ccccc1C(=O)NC1=NN(c2ccccc2)CC1`, the Potency entry is “inactive”.

For `Cc1cccc(NC(=O)c2cccc(C(F)(F)F)c2)c1`, the Potency result is “inactive”.

On to `CCOC(=O)c1c(C)nc(-c2ccccc2)nc1NC(=O)C(C)C`, for which the Potency result was “inactive”.

Consider `COc1ccccc1NC(=O)CCN1CCN(c2ccc(Cl)cc2)CC1`, for which the Potency result is “inactive”.

On to `COc1ccc(C2c3[nH]c4ccccc4c3CCN2CCCn2cccn2)cc1C` (stereo unspecified), for which the Potency result is “inactive”.

`CCCCCc1ccc(-c2ccc(OCC)cc2)nc1`: the Potency result was “inactive”.

As for `COc1ccc(C(=O)NC2=NCCS2)c(OC)c1`, the Potency was 11.2 µM (active).

On to `CCn1c(O)c(N=NC2=NC(=O)CS2)c2cc(C)ccc21`, for which the Potency is 4.47 µM (active).

Take `CC(C)c1ccc(NC2CCCN(C(=O)c3ccncc3)C2)cc1` (stereo unspecified): the Potency was 2.51 µM (active).

Take `O=C(CN1C(=O)C2C3CCC(C3)C2C1=O)Oc1ccc2ccccc2c1` (stereo unspecified): the Potency entry was “inactive”.

Turning to `CCN1C(=NCC(C)C)N[C@@H](CCc2ccccc2)[C@H](C(=O)NCC(C)C)[C@H]1C`, the Potency result was “inactive”.

Turning to `CC(=O)c1ccc(Oc2cc(C)nc(-n3nc(C)cc3C)n2)cc1`, the Potency is 14.1 µM (active).

Turning to `Cc1cc(Cl)c(S(=O)(=O)NCc2cccnc2)cc1OCC(N)=O`, the Potency entry is “inactive”.

For the compound `Cc1c(CCC(=O)N[C@@H](CC(C)C)C(=O)O)c(=O)oc2c(C)c3oc4c(c3cc12)CCCC4`, the Potency entry was “inactive”.

For the compound `Cc1ccc(NC(=O)Cn2nc(C)c3ccccc3c2=O)c(C)c1`, the Potency result is “inactive”.

`Cc1ccc(C(=O)N/C(=C\c2cn(C)c3ccccc23)C(=O)N2CCN(C)CC2)cc1`: the Potency entry is “inactive”.

Regarding `COc1ccccc1CNC(=O)[C@@H]1CCCN1C(=O)[C@@H]1Cc2ccccc2CN1C(=O)OC(C)(C)C`, the Potency entry is “inactive”.

For `CCn1cc(S(=O)(=O)c2cccc(C)c2)c(=O)c2cc(F)c(N3CCN(C)CC3)cc21`, the Potency entry is “inactive”.
